Results filed as inconclusive are left out. Activity calls are given as the source filed them.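 Rule for the calls, unless noted: active = normalized viability below 100% at a tested concentration; inactive = the rest.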

Test [1] can be described thus: growth inhibition of DIPG glioma cells, dose response, cell-based, SU-DIPG-XVII, MIPE5.0, CellTiter-Glo, qHTS (AID 1347060; cut-off not given, nearly all actives have AC50 up to about 26 µM;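 for AC50: cells exposed to compound for 48 hours before viability readout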). As to conditions: SU-DIPG-XVII viability, CellTiter-Glo ATP luminescence.
Test [2] in a line: viability loss in pontine glioma line – cell-based, SU-DIPG-XXV, MIPE5.0, CellTiter-Glo, qHTS, dose response (AID 1347065; cut-off not given, nearly all actives have AC50 up to about 26 µM;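 note: cells exposed to compound for 48 hours before ATP readout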). The following applies: CellTiter-Glo ATP luminescence. On the technique in general: ATP-based viability assays read luminescence as a measure of living cells.
Test [3] can be described thus: ovarian cancer cell viability with rucaparib, profiling panel, oncology-focused library, rucaparib conditional (AID 1508598). As to conditions: patient-derived ovarian cancer cells, CellTiter-Glo viability, 144 h, stronger effect = lower value.
Test [4] can be described thus: JHH-DIPG-1 glioma cell viability, MIPE5.0 library, CellTiter-Glo luminescence, qHTS (AID 1347067; cut-off not given, nearly all actives have AC50 up to about 26 µM;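 note: cells exposed to compound for 48 hours before readout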). As to conditions: JHH-DIPG-1 glioma viability, CellTiter-Glo ATP luminescence.
Test [5] is described as follows: SU-DIPG-XXV glioma cell viability, MIPE5.0 library, qHTS (AID 1347068; cut-off not given, nearly all actives have IC50 up to about 30 µM;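 for IC50: cells exposed to compound for 48 hours before viability readout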). (qHTS replaces the single test concentration by a dilution series.)
Test [6] can be described thus: sensitizers of A549 cells to miR-34 induction, primary screen, imaging, A549 dox-inducible miR-34, nuclei and caspase counts (AID 1347080;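 active = compounds whose cell count with miR-34 switched on is under 0.7 times the count with it off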). The following applies: A549 miR-34 inducible, Hoechst nuclei count, 48 h.
Test [7] can be described thus: viability rescue of complex I mutant cybrids, primary screen, cell-based, galactose medium, ATP luminescence (AID 1645843;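 active = z-score of at least 1.8 in each of two replicates, scored against plate mean and spread of sample wells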;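 note: positive z means more ATP and so rescue of galactose-driven cybrid death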). As to conditions: complex I mutant cybrid cells, 72 h, stronger effect = higher value.
The nature of test [8]: SU-DIPG-VI glioma cell viability, MIPE4.0 library, CellTiter-Glo luminescence, qHTS (AID 1347066; cut-off not given, nearly all actives have AC50 up to about 30 µM;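 note: cells exposed to compound for 48 hours before readout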). The following applies: CellTiter-Glo ATP luminescence.
Test [9] in a line: liver-stage malaria parasite growth inhibition, primary screen, cell-based, HepG2, luciferase luminescence, HepG2 viability (AID 624349; in the data active = parasite load remaining mostly below about 12%, no sharp cut-off; inactive = mostly above about 10%;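 note: 100% = mean of DMSO negative control wells on the same plate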). The following applies: P. berghei liver stage in HepG2, luciferase luminescence, concentration not given here; parasite load remaining: stronger effect = lower value; viability: measured here: HepG2 viability without parasites.
Test [10] is described as follows: survival rescue of mitochondrial mutant cells in low glucose, primary screen, MELAS cybrids, Rieske KO mouse fibroblasts, CellTiter-Glo (AID 1508586;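 active = mean z-score across replicates of 1.96 or higher in either the MELAS or the Rieske mutant cell line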;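 note: z relative to plate mean and SD of compound and empty wells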).
Where [11] appears, read: stronger effect = lower value, cell number ratio, induced over uninduced.
Where [12] appears, read: measured here: relative caspase fold change +Dox/-Dox.
The mark [13] stands for this setting: measured here: total cells with miR-34 induction, stronger effect = lower value.
Setting [14] is: measured here: total cells without miR-34 induction.

As a reminder, the AC50 is the concentration giving half of the maximal activity seen. In general, viability refers to a read-out of living cells in per cent, often relative to untreated cells. Take `CN[C@H]1CN(c2ccc3c(=O)c(C(=O)O)cn(-c4nccs4)c3n2)C[C@@H]1OC`: the AC50 is 0.762 µM (active) in test [1] and 4.28 µM (active) in test [2]. Also, the viability in test [3] (at 0.000305 µM, OCI-C5x cells, with rucaparib 10 µM, 100% = cells with rucaparib alone) was 118% (inactive); in test [3] (at 0.000305 µM, OCI-C5x cells, without rucaparib) it was 108% (inactive); in test [3] (at 0.000305 µM, OCI-P5x cells, with rucaparib 20 µM, 100% = cells with rucaparib alone), 98.3% (active); in test [3] (at 0.000305 µM, OCI-P5x cells, without rucaparib) it was 105% (inactive); in test [3] (at 0.00122 µM, OCI-C5x cells, with rucaparib 10 µM, 100% = cells with rucaparib alone), 121% (inactive); in [3] (at 0.00122 µM, OCI-C5x cells, without rucaparib), 111% (inactive). The viability in [3] (at 0.00122 µM, OCI-P5x cells, with rucaparib 20 µM, 100% = cells with rucaparib alone) is 92.3% (active); in [3] (at 0.00122 µM, OCI-P5x cells, without rucaparib) it was 97.9% (active); in test [3] (at 0.00488 µM, OCI-C5x cells, with rucaparib 10 µM, 100% = cells with rucaparib alone), 107% (inactive); in test [3] (at 0.00488 µM, OCI-C5x cells, without rucaparib), 103% (inactive); in [3] (at 0.00488 µM, OCI-P5x cells, with rucaparib 20 µM, 100% = cells with rucaparib alone), 100% (inactive); in test [3] (at 0.00488 µM, OCI-P5x cells, without rucaparib), 98.6% (active). Besides, the viability in test [3] (at 0.0195 µM, OCI-C5x cells, with rucaparib 10 µM, 100% = cells with rucaparib alone) is 110% (inactive); in test [3] (at 0.0195 µM, OCI-C5x cells, without rucaparib) it was 110% (inactive); in [3] (at 0.0195 µM, OCI-P5x cells, with rucaparib 20 µM, 100% = cells with rucaparib alone), 93.2% (active); in test [3] (at 0.0195 µM, OCI-P5x cells, without rucaparib), 95.3% (active); in [3] (at 0.0781 µM, OCI-C5x cells, with rucaparib 10 µM, 100% = cells with rucaparib alone) it was 110% (inactive); in test [3] (at 0.0781 µM, OCI-C5x cells, without rucaparib), 92.5% (active). The viability in [3] (at 0.0781 µM, OCI-P5x cells, with rucaparib 20 µM, 100% = cells with rucaparib alone) was 91.4% (active); in test [3] (at 0.0781 µM, OCI-P5x cells, without rucaparib), 91.4% (active); in test [3] (at 0.313 µM, OCI-C5x cells, with rucaparib 10 µM, 100% = cells with rucaparib alone), 143% (inactive); in test [3] (at 0.313 µM, OCI-C5x cells, without rucaparib) it was 119% (inactive); in test [3] (at 0.313 µM, OCI-P5x cells, with rucaparib 20 µM, 100% = cells with rucaparib alone) it was 79.7% (active); in test [3] (at 0.313 µM, OCI-P5x cells, without rucaparib), 62.5% (active). Besides, the viability in [3] (at 1.25 µM, OCI-C5x cells, with rucaparib 10 µM, 100% = cells with rucaparib alone) was 154% (inactive); in test [3] (at 1.25 µM, OCI-C5x cells, without rucaparib), 118% (inactive); in test [3] (at 1.25 µM, OCI-P5x cells, with rucaparib 20 µM, 100% = cells with rucaparib alone), 63.6% (active); in test [3] (at 1.25 µM, OCI-P5x cells, without rucaparib), 41.5% (active); in [3] (at 5 µM, OCI-C5x cells, with rucaparib 10 µM, 100% = cells with rucaparib alone), 9.22% (active); in [3] (at 5 µM, OCI-C5x cells, without rucaparib) it was 12.6% (active). For the same compound, the viability is 9.42% (active) in [3] (at 5 µM, OCI-P5x cells, with rucaparib 20 µM, 100% = cells with rucaparib alone) and 6.69% (active) in test [3] (at 5 µM, OCI-P5x cells, without rucaparib).

For `O=C(O)CCNc1cc(N2CCc3ccccc3CC2)nc(-c2cccnc2)n1`, the compound was called inactive in [1], in [4] and in test [5].

Regarding `Cc1[nH]nc2ncc(C(=O)N3CCC[C@H]3c3ccc(Cl)cc3)cc12`, the result in test [1], in test [2] and in [5] was inactive.

As usually defined, the IC50 is the concentration at which inhibition is half-maximal. As to `COc1cc(C(N)=O)ccc1NC(=O)[C@@H]1N[C@@H](CC(C)(C)C)[C@@]2(C(=O)Nc3cc(Cl)ccc32)[C@H]1c1cccc(Cl)c1F`, the AC50 in test [1] and in test [4] was 23.5 µM (active) in each case. In addition, the IC50 in test [5] was 16.6 µM (active).

Regarding `O=C(/C=C/N1C[C@H]2C[C@@H]1CN2c1ccccn1)c1ccccc1O`, the compound was classed as inactive in [1] and in test [4].

With `Cc1c(O)cccc1C(=O)NC(CSc1ccccc1)C(O)CN1CC2CCCCC2CC1C(=O)NC(C)(C)C` (stereo not given), the AC50 in test [1] and in test [2] was 20.9 µM (active) in each case. Moreover, the IC50 in test [5] was 18.6 µM (active). Also, the fold change in test [6] (setting [11]) is 1.31 (inactive); in test [6] (setting [12]), 0.935. In addition, the cell count amounted to 2190 in test [6] (setting [13]) and 1680 in [6] (setting [14]). Besides, the z-score in [7] is -1.88 (inactive).

In the case of `CO[C@@H]1[C@H](N(C)C(=O)c2ccccc2)C[C@H]2O[C@]1(C)n1c3ccccc3c3c4c(c5c6ccccc6n2c5c31)C(=O)NC4`, in [1], the AC50 was 1.66 µM (active). Also, the compound was classed as inactive in [8].

Turning to `CC#C[C@@H](CC(=O)O)c1ccc(OCc2cccc(-c3ccc(C(F)(F)F)cc3)c2)cc1`, the result in test [1], in test [4] and in test [5] was inactive.

On to `Nc1nccn2c(C3CCC(C(=O)O)CC3)nc(-c3cc4cccc(Cl)c4[nH]3)c12` (stereo not given), for which the AC50 is 4.17 µM (active) in test [1] and 2.63 µM (active) in test [2]. The result in test [5] was inactive.

Consider `COc1cc2ncnc(Nc3ccc(O)c(Br)c3)c2cc1OC`, for which the parasite load remaining in test [9] was 33.2% (inactive). In test [9], the viability was found to be 98.7%. The results for the AC50 in test [1], in test [2] and in test [4] were 16.6 µM (active), 14.8 µM (active) and 13.2 µM (active), respectively. Besides, the fold change in [6] (setting [11]) was 0.645 (active); in test [6] (setting [12]) it was 0.931. In addition, the cell count was 3410 in test [6] (setting [13]) and 5290 in test [6] (setting [14]). Also, the z-score is -0.521 (inactive) in test [10] (MELAS cybrid survival, CellTiter-Glo 48 h, stronger effect = higher value) and -0.0359 in [10] (Rieske KO mouse fibroblast survival, CellTiter-Glo 72 h).

As for `COCCN1CCN(Cc2ccc(-c3n[nH]c4c3C(=O)c3c(NC(=O)NN5CCOCC5)cccc3-4)cc2)CC1`, the values for the AC50 in test [1] and in test [2] were 0.295 µM (active) and 0.235 µM (active), respectively. The IC50 in [5] is 0.263 µM (active).

The values are drawn from PubChem BioAssay.
